Here are results for 29 targets from the supplement of paper PMC12067093, “Discovery and optimisation of a covalent ligand for TRIM25 and its application to targeted protein ubiquitination” (Chemical Science, 2025).

Of roughly 21,000 targets only a part is listed; those with the largest changes were picked by preference.

Compound in this assay: Cc1cc(ccc1-c1ccccc1)C(=O)N1CCCN(CC1)C(=O)CCl [compound 10]
The assay can be described thus: probe-labelled cysteine peptide fold change vs DMSO (competition) (log2 fold change); higher = less target engagement (more negative = stronger competition). Conditions: THP-1, incubation time: 4 h.
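Further: competitive profiling in live THP-1 cells: cysteine peptides tagged with an iodoacetamide desthiobiotin (IA-DTB) probe, intensity after compound treatment relative to DMSO-treated cells.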

UniProt Q01970, sequence (Q01970 whole entry, looked up): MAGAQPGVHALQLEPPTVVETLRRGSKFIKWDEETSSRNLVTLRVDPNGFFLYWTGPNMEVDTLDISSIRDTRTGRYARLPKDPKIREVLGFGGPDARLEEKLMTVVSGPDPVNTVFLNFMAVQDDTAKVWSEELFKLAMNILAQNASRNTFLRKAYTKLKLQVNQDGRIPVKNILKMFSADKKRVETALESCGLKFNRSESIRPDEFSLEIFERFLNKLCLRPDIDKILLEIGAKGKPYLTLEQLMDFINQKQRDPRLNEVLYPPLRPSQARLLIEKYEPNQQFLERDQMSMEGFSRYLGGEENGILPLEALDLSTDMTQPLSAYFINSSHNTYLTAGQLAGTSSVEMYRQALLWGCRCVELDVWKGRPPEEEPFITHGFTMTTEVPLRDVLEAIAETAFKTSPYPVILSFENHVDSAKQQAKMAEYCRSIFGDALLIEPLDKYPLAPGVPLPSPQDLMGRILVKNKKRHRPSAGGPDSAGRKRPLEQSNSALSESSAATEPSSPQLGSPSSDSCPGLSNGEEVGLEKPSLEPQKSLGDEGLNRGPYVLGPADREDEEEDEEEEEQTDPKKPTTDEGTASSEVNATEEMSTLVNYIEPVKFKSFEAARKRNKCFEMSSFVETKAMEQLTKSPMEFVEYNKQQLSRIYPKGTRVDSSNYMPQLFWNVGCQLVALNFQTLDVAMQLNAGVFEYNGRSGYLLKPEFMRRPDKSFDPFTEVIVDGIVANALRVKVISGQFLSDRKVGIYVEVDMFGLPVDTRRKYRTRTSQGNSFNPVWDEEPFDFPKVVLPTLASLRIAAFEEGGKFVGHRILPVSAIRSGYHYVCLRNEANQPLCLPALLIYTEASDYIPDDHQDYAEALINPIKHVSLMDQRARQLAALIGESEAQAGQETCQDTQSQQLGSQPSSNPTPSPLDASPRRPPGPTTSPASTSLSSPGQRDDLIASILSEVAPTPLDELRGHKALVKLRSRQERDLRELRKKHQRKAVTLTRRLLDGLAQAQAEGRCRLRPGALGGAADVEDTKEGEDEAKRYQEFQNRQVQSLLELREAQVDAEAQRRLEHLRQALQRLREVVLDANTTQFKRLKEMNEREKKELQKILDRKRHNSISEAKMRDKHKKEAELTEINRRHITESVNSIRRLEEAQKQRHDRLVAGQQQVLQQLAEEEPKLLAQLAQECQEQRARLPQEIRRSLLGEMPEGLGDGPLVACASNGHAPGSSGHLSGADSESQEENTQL
UniProt Q8TCU6, sequence (Q8TCU6 whole entry, looked up): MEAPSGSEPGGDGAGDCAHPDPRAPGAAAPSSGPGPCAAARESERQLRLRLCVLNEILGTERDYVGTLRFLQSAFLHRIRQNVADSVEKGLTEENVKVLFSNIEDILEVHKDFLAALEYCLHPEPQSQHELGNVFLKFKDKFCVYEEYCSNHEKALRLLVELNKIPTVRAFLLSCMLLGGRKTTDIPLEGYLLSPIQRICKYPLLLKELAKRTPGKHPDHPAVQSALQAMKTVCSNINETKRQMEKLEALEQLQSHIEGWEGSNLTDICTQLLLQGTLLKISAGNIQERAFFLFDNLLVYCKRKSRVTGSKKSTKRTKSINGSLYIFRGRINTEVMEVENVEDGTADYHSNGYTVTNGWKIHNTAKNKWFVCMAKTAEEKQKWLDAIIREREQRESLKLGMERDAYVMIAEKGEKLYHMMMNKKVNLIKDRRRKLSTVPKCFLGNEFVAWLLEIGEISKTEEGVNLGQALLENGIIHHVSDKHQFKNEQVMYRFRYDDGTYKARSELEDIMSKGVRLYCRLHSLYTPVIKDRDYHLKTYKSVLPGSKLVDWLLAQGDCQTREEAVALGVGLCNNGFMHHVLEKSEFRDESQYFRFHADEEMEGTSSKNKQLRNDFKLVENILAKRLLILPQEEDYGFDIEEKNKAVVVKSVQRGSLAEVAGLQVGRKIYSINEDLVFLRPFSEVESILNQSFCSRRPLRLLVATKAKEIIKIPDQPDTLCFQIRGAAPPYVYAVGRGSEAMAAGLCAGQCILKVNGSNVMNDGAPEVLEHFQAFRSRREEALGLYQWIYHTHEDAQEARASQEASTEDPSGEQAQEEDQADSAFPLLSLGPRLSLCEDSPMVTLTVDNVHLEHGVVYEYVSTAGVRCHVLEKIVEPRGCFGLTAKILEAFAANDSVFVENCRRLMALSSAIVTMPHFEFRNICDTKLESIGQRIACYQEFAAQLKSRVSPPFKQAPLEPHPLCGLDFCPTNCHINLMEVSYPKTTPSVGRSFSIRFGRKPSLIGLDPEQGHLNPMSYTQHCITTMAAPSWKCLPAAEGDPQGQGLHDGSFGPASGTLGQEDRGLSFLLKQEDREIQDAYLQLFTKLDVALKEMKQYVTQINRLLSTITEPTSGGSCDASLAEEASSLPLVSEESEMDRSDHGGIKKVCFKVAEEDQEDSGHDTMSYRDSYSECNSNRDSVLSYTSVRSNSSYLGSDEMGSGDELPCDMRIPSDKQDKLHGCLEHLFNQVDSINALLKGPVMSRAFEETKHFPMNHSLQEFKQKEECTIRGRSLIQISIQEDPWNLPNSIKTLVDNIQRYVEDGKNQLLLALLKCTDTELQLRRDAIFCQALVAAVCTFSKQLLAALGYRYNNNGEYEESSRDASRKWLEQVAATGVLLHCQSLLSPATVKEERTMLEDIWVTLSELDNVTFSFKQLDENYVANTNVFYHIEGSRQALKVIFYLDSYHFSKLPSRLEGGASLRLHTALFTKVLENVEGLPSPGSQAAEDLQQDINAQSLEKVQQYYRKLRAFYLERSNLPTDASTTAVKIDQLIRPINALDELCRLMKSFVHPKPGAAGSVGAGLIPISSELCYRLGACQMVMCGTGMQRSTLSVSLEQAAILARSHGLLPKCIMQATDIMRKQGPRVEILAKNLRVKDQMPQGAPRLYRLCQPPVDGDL
UniProt P53609, sequence (P53609 whole entry, looked up): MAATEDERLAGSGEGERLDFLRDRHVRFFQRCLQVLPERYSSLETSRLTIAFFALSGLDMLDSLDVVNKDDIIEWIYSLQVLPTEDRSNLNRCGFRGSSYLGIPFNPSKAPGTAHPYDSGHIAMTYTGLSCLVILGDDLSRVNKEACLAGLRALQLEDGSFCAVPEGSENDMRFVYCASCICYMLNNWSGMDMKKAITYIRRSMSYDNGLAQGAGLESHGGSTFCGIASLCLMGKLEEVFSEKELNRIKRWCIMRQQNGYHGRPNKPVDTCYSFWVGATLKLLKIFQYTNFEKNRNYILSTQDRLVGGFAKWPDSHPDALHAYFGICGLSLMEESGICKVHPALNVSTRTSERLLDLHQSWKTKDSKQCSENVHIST
UniProt P05166, sequence (P05166 whole entry, looked up): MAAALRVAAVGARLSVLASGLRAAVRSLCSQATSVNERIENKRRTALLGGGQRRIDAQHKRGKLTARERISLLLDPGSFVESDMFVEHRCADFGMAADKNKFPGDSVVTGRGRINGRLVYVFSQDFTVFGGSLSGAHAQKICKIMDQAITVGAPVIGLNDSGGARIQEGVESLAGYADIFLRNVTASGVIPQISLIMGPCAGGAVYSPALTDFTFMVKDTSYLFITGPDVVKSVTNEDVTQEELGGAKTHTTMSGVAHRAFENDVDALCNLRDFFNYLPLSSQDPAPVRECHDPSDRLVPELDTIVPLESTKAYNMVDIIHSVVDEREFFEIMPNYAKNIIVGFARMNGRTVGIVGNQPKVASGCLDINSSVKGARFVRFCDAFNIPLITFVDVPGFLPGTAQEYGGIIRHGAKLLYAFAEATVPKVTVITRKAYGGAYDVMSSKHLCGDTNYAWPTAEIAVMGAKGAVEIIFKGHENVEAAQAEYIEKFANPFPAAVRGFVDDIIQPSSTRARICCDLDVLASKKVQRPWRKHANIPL
UniProt Q15181, sequence (Q15181 whole entry, looked up): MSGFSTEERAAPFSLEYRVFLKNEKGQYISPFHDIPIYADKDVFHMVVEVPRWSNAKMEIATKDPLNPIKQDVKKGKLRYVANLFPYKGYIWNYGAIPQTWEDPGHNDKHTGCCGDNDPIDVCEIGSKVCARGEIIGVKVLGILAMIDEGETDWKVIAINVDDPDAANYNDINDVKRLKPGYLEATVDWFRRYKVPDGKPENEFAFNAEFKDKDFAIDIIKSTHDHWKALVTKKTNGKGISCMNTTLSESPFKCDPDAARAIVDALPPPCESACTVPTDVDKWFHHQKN
UniProt Q15172, sequence (Q15172 whole entry): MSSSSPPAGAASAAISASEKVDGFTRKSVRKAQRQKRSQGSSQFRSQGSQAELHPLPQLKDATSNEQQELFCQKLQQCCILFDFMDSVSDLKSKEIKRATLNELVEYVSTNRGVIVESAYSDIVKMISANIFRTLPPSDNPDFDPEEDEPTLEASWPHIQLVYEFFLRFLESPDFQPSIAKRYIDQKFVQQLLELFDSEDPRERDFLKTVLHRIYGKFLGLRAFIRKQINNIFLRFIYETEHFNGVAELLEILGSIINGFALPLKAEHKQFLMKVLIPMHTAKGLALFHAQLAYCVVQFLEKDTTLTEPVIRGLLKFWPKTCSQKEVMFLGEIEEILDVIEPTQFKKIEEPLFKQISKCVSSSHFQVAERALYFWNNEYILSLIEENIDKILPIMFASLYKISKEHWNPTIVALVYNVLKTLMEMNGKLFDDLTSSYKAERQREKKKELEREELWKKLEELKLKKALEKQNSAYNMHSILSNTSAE
UniProt P60510, sequence (P60510 whole entry, looked up): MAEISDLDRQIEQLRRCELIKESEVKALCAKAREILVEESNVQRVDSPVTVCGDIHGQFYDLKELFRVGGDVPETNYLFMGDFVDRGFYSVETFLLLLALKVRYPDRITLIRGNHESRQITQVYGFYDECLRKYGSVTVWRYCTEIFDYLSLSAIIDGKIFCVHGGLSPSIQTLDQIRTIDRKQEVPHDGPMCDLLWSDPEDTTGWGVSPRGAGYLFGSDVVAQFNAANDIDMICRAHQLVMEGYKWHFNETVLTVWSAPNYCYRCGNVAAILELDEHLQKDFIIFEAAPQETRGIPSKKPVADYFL
UniProt Q7RTV0, sequence (Q7RTV0 whole entry, looked up): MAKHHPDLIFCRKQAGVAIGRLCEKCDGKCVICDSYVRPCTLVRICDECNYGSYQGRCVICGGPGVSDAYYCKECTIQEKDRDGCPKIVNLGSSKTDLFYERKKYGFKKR

Take “PLXNB2_O15031_1149_TLTETDLYCEPPEVQPPPK (UniProt O15031)”: the “probe-labelled cysteine peptide fold change” value was -0.174 (10 µM) and -0.00622 (50 µM).
On to “PINX1_Q96BK5_94_NNHLGLGATINNEDNWIAHQDDFNQLLAELNTCHGQETTDSSDKK (UniProt Q96BK5)”, for which the “probe-labelled cysteine peptide fold change” value (10 µM) was 0.15 and the “probe-labelled cysteine peptide fold change” value (50 µM) was 0.124.
In the same order, the values of “PDLIM4_P50479_258_CGHGIVGTIVK (UniProt P50479)” are -0.0847 and -0.546.
Regarding “PHKA1_P46020_238_GGPQSVIHVLADEVQHCQSILNSLLPR (UniProt P46020)”, the “probe-labelled cysteine peptide fold change” value by setting is: (10 µM) 0.143; (50 µM) -0.161.
For the target “PREX1_Q8TCU6_1173_DSYSECNSNR (UniProt Q8TCU6)”, the “probe-labelled cysteine peptide fold change” value came out at 0.634 (10 µM) and 1.39 (50 µM).
In the same order, the values of “PPP1CC_P36873_140_IYGFYDECKR<|>PPP1CA_P62140_140_IYGFYDECKR (UniProt P62140+P36873)” are 0.0922 and 0.0296.
In the same order, the values of “PPP2R2D_Q66LE6_245_SFNIVDIKPANMEELTEVITAAEFHPHQCNVFVYSSSK (UniProt Q66LE6)” are -0.00789 and -0.502.
On to “PDCD6IP_Q8WUM4_691_CSDIVFAR (UniProt Q8WUM4)”, for which the “probe-labelled cysteine peptide fold change” value reads like this: (10 µM) -0.00307; (50 µM) -0.0695.
Taken in the same sequence, the figures for “PEX6_Q13608_564_HLLLNEDPLNSCPPLMVVATTSR (UniProt Q13608)” were 0.0661 and 0.052.
With “PGGT1B_P53609_162_ALQLEDGSFCAVPEGSENDMR (UniProt P53609)”, the “probe-labelled cysteine peptide fold change” value reads like this: (10 µM) -0.0186; (50 µM) -0.573.
Taken in the same sequence, the figures for “PPWD1_Q96BP3_287_AYPTSVCFSPDGK (UniProt Q96BP3)” were 0.0829 and 0.156.
In the same order, the values of “PCBP2_Q15366_158_AITIAGIPQSIIECVK (UniProt Q15366)” are 0.149 and -0.0185.
Taken in the same sequence, the figures for “PIK3C2A_O00443_541_HLYQIEKPCK (UniProt O00443)” were -0.457 and -1.29.
Regarding “PCCB_P05166_291_DFFNYLPLSSQDPAPVRECHDPSDR (UniProt P05166)”, the “probe-labelled cysteine peptide fold change” value (10 µM) was -0.474 and the “probe-labelled cysteine peptide fold change” value (50 µM) is -0.454.
Taken in the same sequence, the figures for “PLXNB2_O15031_1504+1506_GQPCSCWPRPDSVVLEWRPGSTAQILSDLDLTSQR (UniProt O15031)” were -0.0809 and -0.762.
Turning to “PPM1E_Q8WY54_307_QEMFPHDPAEALCR (UniProt Q8WY54)”, the “probe-labelled cysteine peptide fold change” value (10 µM) was -0.144 and the “probe-labelled cysteine peptide fold change” value (50 µM) is -0.28.
In the same order, the values of “PPA1_Q15181_114_HTGCCGDNDPIDVCEIGSK (UniProt Q15181)” are 0.105 and 0.181.
In the same order, the values of “PPP2R5A_Q15172_72_DATSNEQQELFCQK (UniProt Q15172)” are 0.0287 and -0.096.
In the same order, the values of “PGK1_P00558_367+379_GCITIIGGGDTATCCAK (UniProt P00558)” are 0.296 and -0.173.
As for “PHGDH_O43175_18_VLISDSLDPCCR (UniProt O43175)”, the “probe-labelled cysteine peptide fold change” value is -0.444 (10 µM) and -0.677 (50 µM).
In the same order, the values of “PKN3_Q6P5Z2_131_QGAENMTHTCASGTPK (UniProt Q6P5Z2)” are -0.00333 and -0.199.
In the same order, the values of “POLE_Q07864_600_HALEEEEKVPVEQVTNFEEVCDEIK (UniProt Q07864)” are -0.247 and -1.05.
Taken in the same sequence, the figures for “PHF5A_Q7RTV0_46_ICDECNYGSYQGR (UniProt Q7RTV0)” were -0.00469 and -0.327.
Take “PGK1_P00558_316_TGQATVASGIPAGWMGLDCGPESSK (UniProt P00558)”: the “probe-labelled cysteine peptide fold change” value was -0.217 (10 µM) and 0.0673 (50 µM).
Taken in the same sequence, the figures for “PPP4C_P60510_193_KQEVPHDGPMCDLLWSDPEDTTGWGVSPR (UniProt P60510)” were -0.0839 and -0.279.
For the target “PDIA4_P13667_555+558_DVLIEFYAPWCGHCK<|>PDIA3_P30101_406+409_DVLIEFYAPWCGHCK (UniProt P30101+P13667)”, the “probe-labelled cysteine peptide fold change” value runs as follows: (10 µM) -0.251; (50 µM) -1.15.
Taken in the same sequence, the figures for “POLK_Q9UBT6_545_SIIGFLQAGNQALSATECTLEK (UniProt Q9UBT6)” were -0.695 and -0.377.
On to “PLEK_P08567_295_GCVVTSVESNSNGR (UniProt P08567)”, for which the “probe-labelled cysteine peptide fold change” value by setting is: (10 µM) -0.14; (50 µM) -0.138.
Taken in the same sequence, the figures for “PLCB3_Q01970_360_CVELDVWK (UniProt Q01970)” were 0.0505 and -0.317.
